High-throughput results: PubChem, National Center for Advancing Translational Sciences (NCATS)
Compounds with a hit are over-represented: about 2.3% of the library has one in this group of screens.
GRP78 ERSR act – ER stress response induction in glioma. U87-MG GRP78 promoter luciferase reporter, 16 h. Potency, µM, without a hit: at the highest dose activation, most hits filed as activators. hit rate 0.02% among 420,000; also: series mostly up to about 76 µM; % of control where 0% means no effect; nearly all actives have a fitted effect of over 35% in size
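Stably transfected U87-MG human glioma cells carrying a GRP78-based luminescent sensor were seeded at 1000 cells/well, pin-dosed with compounds and incubated 16 h. Luciferase reagent was then added, and end-point luminescence was read after 10 min at room temperature.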
GLS inhibitor – blocks human kidney-isoform glutaminase activity | Potency, µM (doses to about 45.5 µM), without a hit: at the top dose activity change, negative = inhibition, hits mostly inhibitors | hit rate 0.21% among 410,000 | O94925 | GLS enzymatic activity, qHTS titration; also: % is scaled to controls: 0 for no effect and ±100 for the full control effect
Target sequence (O94925 whole entry, looked up, canonical isoform): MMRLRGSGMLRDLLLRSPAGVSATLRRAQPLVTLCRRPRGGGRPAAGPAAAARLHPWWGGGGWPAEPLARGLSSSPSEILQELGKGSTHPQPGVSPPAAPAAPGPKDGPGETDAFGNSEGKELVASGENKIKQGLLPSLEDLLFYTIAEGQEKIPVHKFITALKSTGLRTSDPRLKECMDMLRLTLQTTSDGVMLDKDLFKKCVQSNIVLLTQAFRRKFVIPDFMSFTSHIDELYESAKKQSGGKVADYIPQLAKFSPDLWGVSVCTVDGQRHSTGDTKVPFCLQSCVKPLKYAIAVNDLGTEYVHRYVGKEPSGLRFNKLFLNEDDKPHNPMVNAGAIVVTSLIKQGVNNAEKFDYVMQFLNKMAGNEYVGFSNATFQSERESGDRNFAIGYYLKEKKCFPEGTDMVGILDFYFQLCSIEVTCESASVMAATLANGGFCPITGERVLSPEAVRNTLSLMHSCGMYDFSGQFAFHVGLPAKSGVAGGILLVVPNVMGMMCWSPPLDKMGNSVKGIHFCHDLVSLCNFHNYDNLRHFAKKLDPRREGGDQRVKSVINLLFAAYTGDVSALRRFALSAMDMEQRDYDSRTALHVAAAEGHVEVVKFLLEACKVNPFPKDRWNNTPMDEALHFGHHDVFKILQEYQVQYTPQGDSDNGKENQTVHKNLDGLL
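Compounds were pin-transferred onto hKGA, after which L-glutamine (1 mM solution) and a detection mix of glutamate oxidase, HRP and Amplex Red were added. Initial and 30 min RT fluorescence reads were collected.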
GLP-1R agonist – GLP-1 receptor (human) agonism | P43220 | AID 624172 | HEK293 GLP-1R CRE-luciferase, luminescence, 4-6 h; cells express a hypersensitive GLP-1R form | hit rate 0.007% among 380,000 | Potency, µM (highest dose often 45.6 µM), for the others: at the highest dose activation, hits mostly activators; also: % of control where 0% means no effect
PTHR1 agonist – PTHR1 (human) receptor agonism. HEK293 GP2 PTHR1 cells, GloSensor cAMP luminescence, 1 h. Potency, µM (highest dose often 115 µM), inactives show top-dose activation, most hits filed as activators. hit rate 0.075% among 410,000; also: nearly all actives have a fitted effect of over 55% in size
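HEK-293-derived GP2 cells expressing PTHR1 and a GloSensor cAMP reporter, 3,000/well, plated overnight, given luciferin plus IBMX (each 0.5 mM as added) for 1 h at 37 °C, then compound for 1 h at 37 °C. Luminescence was read after 15 min at room temperature.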
12-LOX inh – ALOX12 (human) lipoxygenase inhibition; P18054; purified 12hLO, xylenol orange hydroperoxide absorbance; Potency, µM (doses to about 108 µM), inactives show at the top dose activity change, negative = inhibition, usual class: inhibitors; hit rate 1.1% among 580,000; AID 1671190; also: % is scaled to controls: 0 for no effect and ±100 for the full control effect
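Hydroperoxide product was detected by ferrous iron/xylenol orange as the 573 to 405 nm absorbance ratio. Arachidonic acid at 40 uM (final) was turned over for 30 min at room temperature by 150 nM human 12hLO, pH 7.0 Hepes buffer, after 15 min compound preincubation.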
GLP1R inv ag – GLP-1 receptor (human) inverse agonism; P43220; HEK293 GLP-1R CRE-luciferase, luminescence, 24 h; GLP-1R form is constitutively active; Potency, µM (titrated, usually from 38.3 µM), inactives show top-dose activity change, negative = inhibition, hits mostly inhibitors; hit rate 1.6% among 410,000; AID 624417; also: % is scaled to controls: 0 for no effect and ±100 for the full control effect; nearly all actives have a fitted effect of over 55% in size
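Cells are plated, allowed 12 hours at 37 deg C, then treated with compounds for 24 hr before luciferase detection reagent is added and luminescence is read after 12 min at room temperature. The HEK293 line carries constitutively active GLP-1R with a cAMP-responsive reporter.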
* = called active by the depositor; i = inactive; ? = inconclusive; · = not tested or not shown; ! = not confirmed by another sample; [ ] = dose if it differs, or a comment. Calls follow the shape of the dose curve; as a rule, active = well fitted curve in the direction sought with a large enough effect; inconclusive = small, poorly fitted or top-dose-only effect, or another doubt; inactive = no such curve, though single readings can be large; an effect the other way counts as inactive or inconclusive. Potency is read from the fitted curve at half-maximal effect.

SMILES	GRP78 ERSR act	GLS inhibitor	GLP-1R agonist	PTHR1 agonist	12-LOX inh	GLP1R inv ag
COc1cc(C(=O)/C=C/c2ccc(SC)cc2)ccc1O	·	·	·	·	40µM*	·
Cc1cccc(N2CCN(C(=O)c3ccc4[nH]c(C)c(C)c4c3)CC2)c1C	-3%	-18%	11%	i	-18%	2.5µM*
OC(CNC1CCCCCC1)COc1cccc2ccccc12 (configuration not stated)	-8%	-3%	5%	-20%	?	11µM*
C=C1CCN([C@H](C(=O)NCc2ccc(Cl)c(Cl)c2)C(C)C)S(=O)(=O)c2ccccc21	-2%	1%	-7%	i	-8%	10µM*
CCOc1ccc(C(=O)C(C)OC(=O)C2CCN(c3ccc(C(F)(F)F)cn3)CC2)cc1 (configuration not stated)	-3%	1%	12%	-35%	-7%	8.9µM*
COc1cccc(C2C(C(C)=O)=C(O)C(=O)N2CCc2c[nH]c3ccccc23)c1 (configuration not stated)	-1%	19%	-3%	i	5µM*	-23%
CNc1oc(-c2ccccc2F)nc1S(=O)(=O)c1ccc2c(c1)OCCO2	·	·	·	·	-14%	·
CC(=O)NC(c1cccs1)c1cc([N+](=O)[O-])c2cccnc2c1O (configuration not stated)	-8%	4%	-11%	i	?	?
COc1ccc(S(=O)(=O)Nc2cc3c(C(C)=O)c(C)oc3c3ccccc23)cc1	-5%	0%	5%	i	40%	?
CCOC(=O)Cc1csc(N/N=C/c2ccccc2)n1	-10%	12%	17%	-4%	-12%	?
CCCCn1c(NC(=S)Nc2ccccc2)nc2ccccc21	?	-23%	21%	-11%	18µM*	-27%
COC(=O)C1=C(O)C2(C(=O)O)CC(C(=O)OC)=C(O)C(C(=O)O)(C1)C2	-3%	11µM*	1%	i	-38%	20%
CC(NC(=S)NC1CCC(C(C)(C)C)CC1)c1ccccc1 (configuration not stated)	-4%	-5%	4%	-5%	?	10µM*
COc1ccc(NC(=O)c2ccc3c(=O)n(-c4ccc(OC)cc4OC)c(=S)[nH]c3c2)c(OC)c1	-5%	-24%	-4%	i	-24%	1%[7.66 µM]
O=c1c2ccccc2[nH]c2ccc(O)cc12	2%	5µM*	15%	-19%	?	156%
CCNC(=S)N/N=C/c1cc(C)ccc1C	-3%	1%	-3%	17%	40µM*	4.5µM*
CCOc1ccc(-c2[nH]ncc2-c2ccccc2OC)c(O)c1	·	·	·	·	-24%	·
N#CC1=C(c2ccc(-c3ccccc3)cc2)COC1=O	0%	1%	0%	-6%	50µM*	-3%
Cc1sc2nc(CSc3nnnn3C3CCCCC3)[nH]c(=O)c2c1C	·	·	·	·	0%	·
O=C(CC[C@@H]1CNC(=O)[C@@H]2C[C@H](NC(=O)Nc3cccc(Cl)c3)CN12)NCc1cccnc1	·	·	·	·	45µM*	·
CCCc1cc(C(=O)OC)c(NC(=O)Cc2c(Cl)cccc2Cl)s1	·	·	·	·	20%	·
C=CCn1c(-c2cccnc2)n[nH]c1=S	-4%	-8%	-1%	i	-22%	1%
Cc1ccc(-c2csc(-c3c[nH]c4ccccc34)n2)c(C)c1	8%	-10%	-20%	-20%	-26%	10µM*
COC(=O)CC/C(=N/Nc1ccc(Cl)c(Cl)c1)C(=O)OC	3%	-1%	3%	-29%	16µM*	3%
COC(=O)c1sccc1S(=O)(=O)N(CC(=O)Nc1cccc(C)c1C)c1ccc(C)c(C)c1	-3%	7%	·	i	-10%	11µM*
SMILES	GRP78 ERSR act	GLS inhibitor	GLP-1R agonist	PTHR1 agonist	12-LOX inh	GLP1R inv ag
O=C(c1nn(-c2ccccc2)c(=O)c2ccccc12)N1CCN(CCN2CCCC2)CC1	·	·	·	·	1%	·
CCCCNC(=O)CC1N=C2c3ccccc3N=C(SCC(=O)Nc3ccc(OC)cc3)N2C1=O (configuration not stated)	-2%	?	?	i	0%	20%
COc1ccc(C(C#N)N2CCC(c3ccccc3)=N2)cc1OC (configuration not stated)	4%	1%	8%	-2%	-13%	53%
COc1ccc(CN2CCN(CCCc3ccccc3)C(CCO)C2)c(O)c1 (configuration not stated)	-4%	-2%	-5%	i	0%	-15%
COc1ccc(NC(=S)Nc2ccc(OCc3ccccc3)cc2)c(OC)c1	-3%	15%	-2%	i	35µM*	?
Cc1ccccc1NC(=O)CSc1ccc(N2CCC(C(=O)N3CCCCC3)CC2)nn1	·	·	·	·	0%	·
CC(C(=O)NC1C=CS(=O)(=O)C1)N1C(=O)/C(=C/c2ccc(Cl)cc2)SC1=S (configuration not stated)	2%	-3%	-2%	-31%	40µM*	4%
CN1CCCC2(CCCN(Cc3nc(Cc4cccc(C(F)(F)F)c4)no3)C2)C1 (configuration not stated)	-1%	-16%	-4%	i	-12%	?
COc1ccc(CC(=O)Nc2ccc3nc(Nc4cccc(Cl)c4)cc(C)c3c2)cc1	1%	-7%	-11%	-18%	?	7.9µM*
COc1ccc(-c2nc(Cn3nc(C)c4c(C)onc4c3=O)c(C)o2)cc1	·	·	·	·	-7%	·
O=C(Nc1ccc2c(c1)OCCO2)C(Nc1ccccc1)c1ccccc1F (configuration not stated)	·	·	·	·	-1%	·
COc1ccc(-n2c(COc3ccc(Cl)cc3Cl)n[nH]c2=S)cc1	2%	?	-3%	i	?	?
CCCc1nnc(NC(=O)c2cc(-c3ccc4c(c3)OCCO4)on2)s1	·	·	·	·	5%	·
CC(=O)Nc1ccc(/C(C)=N/NC(N)=S)cc1	·	·	·	·	28µM*	·
CC(=O)NC12CC3CC(C1)CC(C(=O)NCc1ccc(C(=O)N4CCCCC4)cc1)(C3)C2	·	·	·	·	-9%	·
O=C1NC2(CCCC2)C(=O)N1Cc1coc(-c2cccs2)n1	·	·	·	·	25%	·
CC(C)C(NC(=O)C1CCCCC1C)C(=O)O (configuration not stated)	·	·	·	·	2%	·
Cc1cc(N2C(=O)C(O)=C(C(=O)c3ccc(C)o3)C2c2cccc(Cl)c2)no1 (configuration not stated)	3%	15%	-2%	-3%	45µM*	-8%
COc1ccc(CNCc2sccc2C)cc1	·	·	·	·	-13%	·
COc1ccc2ccc(O)c(CN3CCN(S(=O)(=O)c4cccc(C(F)(F)F)c4)CC3)c2c1	2%	2%	2%	-13%	-14%	?
C=CCc1cccc(OC)c1OCCOCCNCCO	-4%	0%	2%	-5%[57.5 µM]	2.2µM*	?
